# PMC5913336, “True equilibrium measurement of transcription factor-DNA binding affinities using automated polarization microscopy”
# Tests used:
# Details in all cases: tags: N-GST (pGEX-6P-1, kept); dsDNA, one strand shown
# [1] = molecular target: Kr (Drosophila melanogaster, UniProt P07247 220-332); assay: FP; 20 mM Tris-acetate pH 7.0, 50 "nM" NaCl as printed (probably mM), 0.01% Tween 20, 0.1 mM DTT; conventional titration
# [2] = molecular target: T1, Cad (Drosophila melanogaster, UniProt P09085 273-344); assay: as above
# T1 sequence: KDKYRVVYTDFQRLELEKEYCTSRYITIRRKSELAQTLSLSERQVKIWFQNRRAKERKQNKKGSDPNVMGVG
# [3] = molecular target: T2, Croc (Drosophila melanogaster, UniProt P32027 54-175); assay: as above
# T2 sequence: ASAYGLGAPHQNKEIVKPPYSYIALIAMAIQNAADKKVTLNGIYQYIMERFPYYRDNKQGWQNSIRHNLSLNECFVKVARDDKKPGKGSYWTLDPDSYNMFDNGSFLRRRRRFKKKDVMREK
# [4] = molecular target: T3, Pan (Drosophila melanogaster, UniProt P91943 258-356); assay: FP; 33 mM phosphate pH 7.0, 90 mM NaCl, 0.01% Tween 20, 0.1 mM DTT, 0.5% agarose; room temperature
# T3 sequence: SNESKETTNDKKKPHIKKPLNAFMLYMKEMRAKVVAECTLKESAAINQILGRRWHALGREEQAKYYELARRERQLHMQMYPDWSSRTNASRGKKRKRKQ
# [5] = molecular target: T4, Ems (Drosophila melanogaster, UniProt P18488 373-462); assay: as above
# T4 sequence: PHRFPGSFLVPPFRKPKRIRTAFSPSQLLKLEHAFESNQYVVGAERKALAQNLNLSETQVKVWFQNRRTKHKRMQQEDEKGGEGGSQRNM
# Kr, sequence (P07247 220-332): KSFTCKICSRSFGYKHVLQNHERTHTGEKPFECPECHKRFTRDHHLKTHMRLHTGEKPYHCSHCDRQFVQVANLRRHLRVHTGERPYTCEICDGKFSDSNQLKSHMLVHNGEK
sequence,measurement,setting,value
TTGAGCGATTA,binding signal,[1],27.9 Kd / Kd of best base at the position
ATGAGGGATTA,binding signal,[1],1.06 Kd / Kd of best base at the position
TTGAGGGCTTA,binding signal,[1],2.19 Kd / Kd of best base at the position
TTGAGGGATAA,binding signal,[1],1.82 Kd / Kd of best base at the position
TTGCGGGATTA,binding signal,[1],12.2 Kd / Kd of best base at the position
TTGAGGGATCA,binding signal,[1],4.06 Kd / Kd of best base at the position
CACTTTATATA,binding signal,[2],3 Kd / Kd of best base at the position
TTGAGGCATTA,binding signal,[1],267 Kd / Kd of best base at the position
CACTTTTTAAA,binding signal,[2],13.6 Kd / Kd of best base at the position
TTGGGGGATTA,binding signal,[1],16.7 Kd / Kd of best base at the position
TTGAGGGATTT,binding signal,[1],1.61 Kd / Kd of best base at the position
CACTTCTTATA,binding signal,[2],16.8 Kd / Kd of best base at the position
TGGAGGGATTA,binding signal,[1],1.3 Kd / Kd of best base at the position
TTGAGGGAGTA,binding signal,[1],2.01 Kd / Kd of best base at the position
TAGAGGGATTA,binding signal,[1],1.67 Kd / Kd of best base at the position
TTGTGGGATTA,binding signal,[1],3.61 Kd / Kd of best base at the position
TTGAGGGTTTA,binding signal,[1],9.26 Kd / Kd of best base at the position
TTGAAGGATTA,binding signal,[1],1.22 Kd / Kd of best base at the position
TTGAGGGATGA,binding signal,[1],1.78 Kd / Kd of best base at the position
TTGAGGTATTA,binding signal,[1],13.8 Kd / Kd of best base at the position
TTGAGAGATTA,binding signal,[1],15.7 Kd / Kd of best base at the position
TTGAGGGGTTA,binding signal,[1],1.22 Kd / Kd of best base at the position
TTGATGGATTA,binding signal,[1],4.9 Kd / Kd of best base at the position
TTGAGGGATTA,Kd,[1],~0.2 nM
TTGAGTGATTA,binding signal,[1],37.9 Kd / Kd of best base at the position
CTGAGGGATTA,binding signal,[1],1.7 Kd / Kd of best base at the position
GTGAGGGATTA,binding signal,[1],1.3 Kd / Kd of best base at the position
TTTAGGGATTA,binding signal,[1],4.08 Kd / Kd of best base at the position
TCGAGGGATTA,binding signal,[1],1.5 Kd / Kd of best base at the position
TTAAGGGATTA,binding signal,[1],1.14 Kd / Kd of best base at the position
TTGACGGATTA,binding signal,[1],2.29 Kd / Kd of best base at the position
TTAGATAAATGTA,binding signal,[3],79 Kd / Kd of best base at the position
TTGAGGGACTA,binding signal,[1],3.27 Kd / Kd of best base at the position
TTGAGGGAATA,binding signal,[1],4.25 Kd / Kd of best base at the position
TTGAGGGATTC,binding signal,[1],2.58 Kd / Kd of best base at the position
TTCAGGGATTA,binding signal,[1],4.61 Kd / Kd of best base at the position
TTGAGGGATTG,binding signal,[1],1.33 Kd / Kd of best base at the position
TTGAGGAATTA,binding signal,[1],2.59 Kd / Kd of best base at the position
CACTTGTTATA,binding signal,[2],16.7 Kd / Kd of best base at the position
AGGCTTTGATAAA,binding signal,[4],4.74 Kd / Kd of best base at the position
AGTCTTTGCTAAA,binding signal,[4],2.06 Kd / Kd of best base at the position
AGTCTTCGATAAA,binding signal,[4],7.5 Kd / Kd of best base at the position
AGTGTTTGATAAA,binding signal,[4],2.49 Kd / Kd of best base at the position
AGTCTTTGATACA,binding signal,[4],2.07 Kd / Kd of best base at the position
AGTCGTTGATAAA,binding signal,[4],9.13 Kd / Kd of best base at the position
AGTCTTTGTTAAA,binding signal,[4],4.66 Kd / Kd of best base at the position
AGTCTTTTATAAA,binding signal,[4],3.15 Kd / Kd of best base at the position
CACGTACTTAGCTCA,binding signal,[5],47.3 Kd / Kd of best base at the position
AGTCTTTGATCAA,binding signal,[4],2.02 Kd / Kd of best base at the position
AGTCTTTGATTAA,binding signal,[4],1.63 Kd / Kd of best base at the position
AGTCTTTGATATA,binding signal,[4],1.14 Kd / Kd of best base at the position
AGACTTTGATAAA,binding signal,[4],1.18 Kd / Kd of best base at the position
AGTCTGTGATAAA,binding signal,[4],7.87 Kd / Kd of best base at the position
AGTCTTTGAAAAA,binding signal,[4],2.52 Kd / Kd of best base at the position
AGTCTATGATAAA,binding signal,[4],8.1 Kd / Kd of best base at the position
AATCTTTGATAAA,binding signal,[4],6.88 Kd / Kd of best base at the position
AGTCTTTGATGAA,binding signal,[4],1.49 Kd / Kd of best base at the position
ATTCTTTGATAAA,binding signal,[4],1.9 Kd / Kd of best base at the position
AGCCTTTGATAAA,binding signal,[4],2.89 Kd / Kd of best base at the position
TGTCTTTGATAAA,binding signal,[4],1.34 Kd / Kd of best base at the position
ACTCTTTGATAAA,binding signal,[4],1.97 Kd / Kd of best base at the position
AGTCTTTGGTAAA,binding signal,[4],1.21 Kd / Kd of best base at the position
AGTCTCTGATAAA,binding signal,[4],9.73 Kd / Kd of best base at the position
AGTTTTTGATAAA,binding signal,[4],5.89 Kd / Kd of best base at the position
AGTCCTTGATAAA,binding signal,[4],5.41 Kd / Kd of best base at the position
AGTCTTTGAGAAA,binding signal,[4],1.72 Kd / Kd of best base at the position
AGTCTTTGATAGA,binding signal,[4],1.78 Kd / Kd of best base at the position
AGTCATTGATAAA,binding signal,[4],7.68 Kd / Kd of best base at the position
AGTCTTAGATAAA,binding signal,[4],10.4 Kd / Kd of best base at the position
AGTCTTTGATAAG,binding signal,[4],3.01 Kd / Kd of best base at the position
AGTCTTTGACAAA,binding signal,[4],4.34 Kd / Kd of best base at the position
CACGTGATTAGCTCA,binding signal,[5],30.7 Kd / Kd of best base at the position
GGTCTTTGATAAA,binding signal,[4],1.08 Kd / Kd of best base at the position
AGTCTTGGATAAA,binding signal,[4],5.87 Kd / Kd of best base at the position
AGTCTTTAATAAA,binding signal,[4],4.58 Kd / Kd of best base at the position
AGTCTTTGATAAC,binding signal,[4],4.04 Kd / Kd of best base at the position
CGTCTTTGATAAA,binding signal,[4],2.92 Kd / Kd of best base at the position
AGTCTTTGATAAA,Kd,[4],~73 nM
CACGTAATTAGCGCA,binding signal,[5],6.39 Kd / Kd of best base at the position
CACGTAATTAGCCCA,binding signal,[5],4.42 Kd / Kd of best base at the position
CTCGTAATTAGCTCA,binding signal,[5],1.19 Kd / Kd of best base at the position
CACATAATTAGCTCA,binding signal,[5],1.34 Kd / Kd of best base at the position
CACGTAATTGGCTCA,binding signal,[5],8.18 Kd / Kd of best base at the position
CACGAAATTAGCTCA,binding signal,[5],16.8 Kd / Kd of best base at the position
CACGTAATGAGCTCA,binding signal,[5],6.94 Kd / Kd of best base at the position
CACGTAATTAGCTAA,binding signal,[5],3.58 Kd / Kd of best base at the position
CACGCAATTAGCTCA,binding signal,[5],2.2 Kd / Kd of best base at the position
CAAGTAATTAGCTCA,binding signal,[5],1.41 Kd / Kd of best base at the position
CACCTAATTAGCTCA,binding signal,[5],1.08 Kd / Kd of best base at the position
CACGTAATTAGATCA,binding signal,[5],2.14 Kd / Kd of best base at the position
CACGTCATTAGCTCA,binding signal,[5],1.28 Kd / Kd of best base at the position
CACGTAACTAGCTCA,binding signal,[5],72.2 Kd / Kd of best base at the position
CACGTAATTATCTCA,binding signal,[5],1.9 Kd / Kd of best base at the position
CACGTAATTAGCTCA,Kd,[5],~1.7 nM
CACGTAATTAACTCA,binding signal,[5],9.76 Kd / Kd of best base at the position
CACGTAATCAGCTCA,binding signal,[5],40.1 Kd / Kd of best base at the position
CACGGAATTAGCTCA,binding signal,[5],38.4 Kd / Kd of best base at the position
CAGGTAATTAGCTCA,binding signal,[5],1.11 Kd / Kd of best base at the position
CACGTAATTTGCTCA,binding signal,[5],10.5 Kd / Kd of best base at the position
CATGTAATTAGCTCA,binding signal,[5],1.24 Kd / Kd of best base at the position
CACGTTATTAGCTCA,binding signal,[5],26.4 Kd / Kd of best base at the position
CACGTAAGTAGCTCA,binding signal,[5],63.6 Kd / Kd of best base at the position
CACGTAATAAGCTCA,binding signal,[5],35.3 Kd / Kd of best base at the position
CACGTAATTCGCTCA,binding signal,[5],43.1 Kd / Kd of best base at the position
CACGTAATTACCTCA,binding signal,[5],1.46 Kd / Kd of best base at the position
CACGTAATTAGCTCG,binding signal,[5],2.39 Kd / Kd of best base at the position
CACTTAATTAGCTCA,binding signal,[5],2.71 Kd / Kd of best base at the position
CACGTAATTAGCACA,binding signal,[5],5.4 Kd / Kd of best base at the position
CACGTAAATAGCTCA,binding signal,[5],54.5 Kd / Kd of best base at the position
CACGTAGTTAGCTCA,binding signal,[5],74.7 Kd / Kd of best base at the position
TACGTAATTAGCTCA,binding signal,[5],1.04 Kd / Kd of best base at the position
CACGTAATTAGGTCA,binding signal,[5],7.3 Kd / Kd of best base at the position
CCCGTAATTAGCTCA,binding signal,[5],1.04 Kd / Kd of best base at the position
CACGTAATTAGCTGA,binding signal,[5],4.73 Kd / Kd of best base at the position
CACGTAATTAGCTCC,binding signal,[5],3.56 Kd / Kd of best base at the position
CACGTATTTAGCTCA,binding signal,[5],11.1 Kd / Kd of best base at the position
CGCGTAATTAGCTCA,binding signal,[5],1.07 Kd / Kd of best base at the position
GACGTAATTAGCTCA,binding signal,[5],1.01 Kd / Kd of best base at the position
AACGTAATTAGCTCA,binding signal,[5],1.04 Kd / Kd of best base at the position
CACGTAATTAGTTCA,binding signal,[5],3.85 Kd / Kd of best base at the position
